In PubChem BioAssay AID588728 (Vanderbilt Specialized Chemistry Center, 2011) one finds Emax and fold shift data, which are given here for two compounds.

Activity calls are given as the source filed them.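 The calls were made as follows: active = compound at 10 µM that moves glutamate potency by over twofold either way, or clearly lowers or raises peak response; inactive = the rest.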

The target of this test is Metabotropic glutamate receptor 3 (Rattus norvegicus) (UniProt P31422). The test is described as follows: mGluR5 PAM selectivity profiling against rat mGluR3, glutamate response modulation, fold shift by Tl+ flux in HEK/GIRK cells (AID 588728). As to conditions: HEK/GIRK rat mGluR3, thallium flux, glutamate CRC fold shift, at 10 µM; Emax: measured here: glutamate max response with compound.
Metabotropic glutamate receptor 3 (Rattus norvegicus), sequence (P31422 whole entry, looked up): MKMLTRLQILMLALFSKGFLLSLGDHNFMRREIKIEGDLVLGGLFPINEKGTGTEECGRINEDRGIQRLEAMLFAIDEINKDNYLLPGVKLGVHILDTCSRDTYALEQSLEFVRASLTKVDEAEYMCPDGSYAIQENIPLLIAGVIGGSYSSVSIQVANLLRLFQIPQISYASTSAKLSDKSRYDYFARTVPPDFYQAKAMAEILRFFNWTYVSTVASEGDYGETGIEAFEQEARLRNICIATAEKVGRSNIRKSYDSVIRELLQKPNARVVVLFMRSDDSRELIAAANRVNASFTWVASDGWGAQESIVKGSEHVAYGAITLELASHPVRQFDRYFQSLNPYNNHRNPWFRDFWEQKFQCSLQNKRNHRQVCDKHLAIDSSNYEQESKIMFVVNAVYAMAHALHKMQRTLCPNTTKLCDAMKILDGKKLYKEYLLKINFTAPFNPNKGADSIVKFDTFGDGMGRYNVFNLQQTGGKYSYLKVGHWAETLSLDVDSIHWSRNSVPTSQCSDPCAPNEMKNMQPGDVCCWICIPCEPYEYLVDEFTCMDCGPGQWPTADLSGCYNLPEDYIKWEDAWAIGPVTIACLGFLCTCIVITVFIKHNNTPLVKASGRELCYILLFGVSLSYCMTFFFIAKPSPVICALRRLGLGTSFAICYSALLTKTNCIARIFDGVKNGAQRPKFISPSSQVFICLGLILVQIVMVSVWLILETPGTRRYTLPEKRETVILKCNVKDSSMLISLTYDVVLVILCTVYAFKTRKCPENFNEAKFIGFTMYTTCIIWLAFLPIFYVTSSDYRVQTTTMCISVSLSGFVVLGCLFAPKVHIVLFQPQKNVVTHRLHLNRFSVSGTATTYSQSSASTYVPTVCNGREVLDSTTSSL

As for `C[C@@H](NC(=O)c1ccc(C#Cc2cccc(F)c2)cn1)C(C)(C)O`, the maximal effect (Emax) came to 89% and the fold shift is 0.95 (inactive).
In the same order, the values of `CC1(NC(=O)c2ccc(C#Cc3cccc(F)c3)cn2)COC1` are 84% and 0.85 (inactive).

The term Emax denotes the maximal effect, on the per cent scale that the assay sets.
